BoNT-A LC inh2: blocks Botulinum neurotoxin A light chain protease. multiplex microsphere protease substrate cleavage, flow cytometry. AID 588499. actives 0.17% (n = 360,000). inhibition, % at 10 µM; in the data active means inhibition above about 30%; inconclusive means no clear call, values can overlap the other calls; further: plate controls were buffer without enzyme for full effect and enzyme alone for no effect
BoNT F protease: BoNT F light chain protease inhibition; inhibition, % at 10 µM; AID 588497; Multiplex microsphere protease cleavage assay, flow cytometry; actives 0.22% (n = 360,000); in the data active means inhibition above about 35%, passing the limit was not always enough; inconclusive means no clear call, values can overlap the other calls; further: plate controls were buffer without enzyme for full effect and enzyme alone for no effect
Bead autofluor: counter-screen for toxin protease inhibitors: compound fluorescence; compound autofluorescence counterscreen, microsphere flow cytometry; hits give high values; fluorescence intensity (concentration not given with the values); actives 3.1% (n = 360,000); AID 624483; in the data active means fluorescence intensity above about 16000; inconclusive means no clear call, values can overlap the other calls
FBA Mtb inh: inhibits M. tuberculosis FBA enzyme; P9WQA3; purified M. tuberculosis FBA, fluorescence read-out; inhibition, % at 1 µM; actives 2.3% (n = 360,000); AID 588726;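 further: 0% = vehicle and 100% = reference inhibitor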
GDH-TPI counter-1: inhibits GDH-TPI coupling enzymes, artifact for Mtb FBA screen | actives 1.2% (n = 360,000) | AID 588335 | GDH-TPI coupled enzyme counterscreen, NADH absorbance | inhibition, % at 4.8 µM; in the data active means inhibition above about 30%;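 further: 0% = DMSO wells and 100% = wells lacking the enzyme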
Anthrax LF prot: blocks Bacillus anthracis lethal factor protease; multiplex microsphere protease cleavage assay, LF; inhibition, % at 10 µM; actives 0.12% (n = 360,000); in the data active means inhibition above about 30%; inconclusive means no clear call, values can overlap the other calls; further: plate controls were buffer without enzyme for full effect and enzyme alone for no effect
Mtb FBA confirm: confirmation of M. tuberculosis fructose-bisphosphate aldolase inhibitors. purified M. tuberculosis FBA, fluorescence read-out. shares compounds with FBA Mtb inh. AID 651616. actives 78% (n = 5,600). inhibition, % at 1 µM;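 further: 0% = vehicle wells and 100% = reference inhibitor wells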
GDH-TPI counter-2: inhibits GDH-TPI coupling enzymes, flagging Mtb FBA hits | shares compounds with FBA Mtb inh | GDH-TPI coupled enzyme counterscreen, fluorescence | inhibition, % at 1 µM | actives 81% (n = 5,600) | AID 652141; in the data active means inhibition above about 10%
Active calls of the source: *. The list is not random: actives were taken first. Their share in the collection is about 6.6%. Unless noted, no stated cut-off is given here; in the data, active means inhibition above about 27%; inactive means the rest.

Screening Cc1ccc(C2OC34CCCCCC3C(C#N)(C(=N)O4)C2(C#N)C#N)cc1 (configuration not stated) returned BoNT-A LC inh2 -1, BoNT F protease -14, Bead autofluor 2401, FBA Mtb inh 70*, GDH-TPI counter-1 4, Anthrax LF prot -1, Mtb FBA confirm 119* and GDH-TPI counter-2 102*.
Cc1ccc(CNC(=O)Nc2cccc(C)c2)cc1 was read as BoNT-A LC inh2 0, BoNT F protease -6, Bead autofluor 2262, FBA Mtb inh 2, GDH-TPI counter-1 -6 and Anthrax LF prot -3.
Screening COC(=O)CC1OCC=C2CN3CCC45C6=CC(=O)C(=O)C([N+](=O)[O-])=C6NC4C1C2CC35 (configuration not stated) returned BoNT-A LC inh2 0, BoNT F protease 7, Bead autofluor 3602, FBA Mtb inh -1, GDH-TPI counter-1 16 and Anthrax LF prot -6.
For CC(=O)Nc1ccc(CCNC(=O)c2ccc3ccccc3c2O)cc1 the results were BoNT-A LC inh2 1, BoNT F protease 1, Bead autofluor 2916, FBA Mtb inh 32*, GDH-TPI counter-1 12, Anthrax LF prot -2, Mtb FBA confirm active and GDH-TPI counter-2 149*.
Screening Cc1cccc(S(=O)Cc2ccc(C(=O)NC3CCN(Cc4ccccc4)CC3)o2)c1 (configuration not stated) returned BoNT-A LC inh2 2, BoNT F protease -3, Bead autofluor 4772, FBA Mtb inh -1, GDH-TPI counter-1 2 and Anthrax LF prot 0.
For CCOC(=O)c1sc2nc(C(C)C)c3c(c2c1N)CCC3 the results were BoNT-A LC inh2 -1, BoNT F protease -10, Bead autofluor 2524, FBA Mtb inh 29*, GDH-TPI counter-1 4, Anthrax LF prot -4, Mtb FBA confirm 96* and GDH-TPI counter-2 82*.
CCCc1nc2oc3c(NCCOCCO)ncnc3c2c2c1COC(C)(C)C2 was read as BoNT-A LC inh2 4, BoNT F protease 10, Bead autofluor 7131, FBA Mtb inh 82*, GDH-TPI counter-1 12, Anthrax LF prot -4, Mtb FBA confirm 96* and GDH-TPI counter-2 60*.
Screening Cc1ccc(C)c(N2CCN(C(=S)Nc3ccc4nc(N5CCOCC5)cc(C)c4c3)CC2)c1 returned BoNT-A LC inh2 2, BoNT F protease -2, Bead autofluor 2397, FBA Mtb inh 27*, GDH-TPI counter-1 9, Anthrax LF prot -1, Mtb FBA confirm 89* and GDH-TPI counter-2 64*.
`COc1ccc(-c2cn3cc(C)ccc3n2)cc1F` gave BoNT-A LC inh2 0, BoNT F protease -1, Bead autofluor 3742, FBA Mtb inh 37*, GDH-TPI counter-1 8, Anthrax LF prot -4, Mtb FBA confirm 77* and GDH-TPI counter-2 65*.
Screening Cc1cc(C)c(Cn2ncn(-c3ccc(Br)cc3)c2=O)c(C)c1 returned BoNT-A LC inh2 -1, BoNT F protease -4, Bead autofluor 4061, FBA Mtb inh 1, GDH-TPI counter-1 -3 and Anthrax LF prot -1.
`O=S(=O)(Nc1ccc(S(=O)(=O)Nc2ncccn2)cc1)c1ccccc1` gave BoNT-A LC inh2 0, BoNT F protease -3, Bead autofluor 5552, FBA Mtb inh 2, GDH-TPI counter-1 -9 and Anthrax LF prot -2.
Screening Cc1cc(C)c2nc(NCCCNC(=S)NCCCN(C)C)c(C#N)cc2c1 returned BoNT-A LC inh2 22, BoNT F protease -17, Bead autofluor 4056, FBA Mtb inh 58*, GDH-TPI counter-1 1, Anthrax LF prot 3, Mtb FBA confirm 52* and GDH-TPI counter-2 43*.
For Cc1ccc(NC(=O)/C(C#N)=C/c2ccc(C)s2)c(C)c1 the results were BoNT-A LC inh2 1, BoNT F protease 10, Bead autofluor 3253, FBA Mtb inh 3, GDH-TPI counter-1 25 and Anthrax LF prot 2.
CCCCS(=O)(=O)Nc1ccc(C)cn1 was read as BoNT-A LC inh2 13, BoNT F protease 3, Bead autofluor 9262, FBA Mtb inh 41*, GDH-TPI counter-1 -1, Anthrax LF prot 13, Mtb FBA confirm active and GDH-TPI counter-2 active.
Screening CCOC(=O)C(C)Sc1nc(-c2ccco2)cc(C(F)(F)F)c1C#N (configuration not stated) returned BoNT-A LC inh2 3, BoNT F protease 5, Bead autofluor 4409, FBA Mtb inh 29*, GDH-TPI counter-1 3, Anthrax LF prot 4, Mtb FBA confirm 124* and GDH-TPI counter-2 95*.
Screening CCOC(=O)c1oc2nc3c(cc2c1N)COC(C)(C)C3 returned BoNT-A LC inh2 0, BoNT F protease -2, Bead autofluor 3761, FBA Mtb inh 45*, GDH-TPI counter-1 12, Anthrax LF prot 1, Mtb FBA confirm 12 and GDH-TPI counter-2 17*.
Screening Fc1cccc(Cc2c(-c3ccco3)nc3c4ccccc4ccn23)c1 returned BoNT-A LC inh2 0, BoNT F protease -6, Bead autofluor 6628, FBA Mtb inh 27*, Anthrax LF prot 0, Mtb FBA confirm 68* and GDH-TPI counter-2 46*.
For Cc1c(OC(C)C(=O)NCC2CCC(C(=O)O)CC2)ccc2c3c(c(=O)oc12)CCCC3 (configuration not stated) the results were BoNT-A LC inh2 -1, BoNT F protease -2, Bead autofluor 5437, FBA Mtb inh 17, GDH-TPI counter-1 16 and Anthrax LF prot -3.
Cc1nc(SCC(=O)N2CCCCCC2)[nH]c(=O)c1C was read as BoNT-A LC inh2 5, BoNT F protease 6, Bead autofluor 5000, FBA Mtb inh 0, GDH-TPI counter-1 -3 and Anthrax LF prot 1.
O=C(NC1CCCCC1)C(c1cccnc1)N(C(=O)c1csnn1)c1ccccc1 (configuration not stated) was read as BoNT-A LC inh2 3, BoNT F protease 2, Bead autofluor 4185, FBA Mtb inh 0, GDH-TPI counter-1 0 and Anthrax LF prot -4.
Screening CN(C)CCNc1ncnc2c1sc1nc(N3CCOCC3)c3c(c12)CC(C)(C)SC3 returned BoNT-A LC inh2 -2, BoNT F protease -28, Bead autofluor 11870, FBA Mtb inh 5, GDH-TPI counter-1 28 and Anthrax LF prot -4.
`COc1ccc2c(c1)C(=O)CC(O)(C(F)F)O2` (configuration not stated) gave BoNT-A LC inh2 inconclusive, BoNT F protease inconclusive, Bead autofluor 4501, FBA Mtb inh 31*, GDH-TPI counter-1 4, Anthrax LF prot -1, Mtb FBA confirm 72* and GDH-TPI counter-2 53*.
Screening CC(=O)Nc1cccc(Oc2ccc3c(c2)C(=O)NC3=O)c1 returned BoNT-A LC inh2 -4, BoNT F protease 0, Bead autofluor 3304, FBA Mtb inh -2, GDH-TPI counter-1 7 and Anthrax LF prot -19.
For CCOc1ccc(N(CC(=O)NN=C2CCCC2)S(C)(=O)=O)cc1 the results were BoNT-A LC inh2 0, BoNT F protease -10, Bead autofluor 2548, FBA Mtb inh -5, GDH-TPI counter-1 7 and Anthrax LF prot 0.
